High-throughput results: PubChem BioAssay, National Center for Advancing Translational Sciences (NCATS)
An excerpt weighted towards active compounds, which were near 8% of everything screened.
LASV entry inh – Lassa virus entry inhibition | Potency, µM (titrated, usually from 37.9 µM), inactives show at the highest dose activity change, negative = inhibition, hits mostly inhibitors | 300,000 tested, 1.2% active | Lassa virus pseudotype entry inhibition, cell reporter; calls by dose curve; tested in HEK293 cells; also: potency is read from the fitted curve at half-maximal effect; % is scaled to controls: 0 for no effect and ±100 for the full control effect; nearly all actives have a fitted effect of over 50% in size
HCMV antiviral – human cytomegalovirus inhibition; activity change, negative = inhibition, % at 57.5 µM; 410,000 tested, 4.5% active; HFF cells, HCMV-luciferase reporter, 72 h; hits give low values; in the data active = activity change below about -60%; inconclusive = no clear call, values can overlap the other calls; inactive = above about -39%; also: % is scaled to controls: 0 for no effect and ±100 for the full control effect
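Compounds were evaluated in HFFs infected with an HCMV luciferase reporter virus (MOI 1 PFU/cell). Luciferase in lysates collected 72 h post infection served as the replication measure.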
Marburg entry inh – inhibitors of Marburg virus binding or cell entry. Marburg virus pseudotyped entry inhibition, cell reporter. Potency, µM (doses to about 37.8 µM), for the others: top-dose activity change, negative = inhibition, hits mostly inhibitors. 300,000 tested, 1.8% active; calls by dose curve; tested in HEK293 cells; also: potency is read from the fitted curve at half-maximal effect; % is scaled to controls: 0 for no effect and ±100 for the full control effect
SARS PLP yeast – inhibitors of SARS-CoV papain-like protease in yeast; 330,000 tested, 0.19% active; Potency, µM (highest dose often 32.9 µM), without a hit: at the highest dose activity, positive = growth rescue, hits mostly activators; AID 485353; S. cerevisiae expressing SARS-CoV PLpro, growth rescue; calls by dose curve; also: potency is read from the fitted curve at half-maximal effect; 0% is about no effect; nearly all actives have a fitted effect of over 55% in size
FMDV inh – blocks foot and mouth disease virus | FMDV antiviral cell-based qHTS | Potency, µM (doses to about 57.9 µM), inactives show top-dose activity change, negative = inhibition, actives largely listed as inhibitors | 410,000 tested, 1.2% active | AID 1159524; calls by dose curve; tested in HEK293T cells; also: read-out not given here; potency is read from the fitted curve at half-maximal effect; % is scaled to controls: 0 for no effect and ±100 for the full control effect; nearly all actives have a fitted effect of over 45% in size
HCV inh – blocks hepatitis C virus | Huh7.5.1 HCVcc-Cre infection, luciferase reporter, 44 h | Potency, µM (top dose mostly 41.8 µM), without a hit: at the highest dose activity change, negative = inhibition, actives largely listed as inhibitors | 340,000 tested, 3.4% active; active = well fitted inhibition curve with a large enough effect; inconclusive = small, poorly fitted or top-dose-only effect, or another doubt; inactive = no such curve, though single readings can be large or run the other way; also: potency is read from the fitted curve at half-maximal effect; % is scaled to controls: 0 for no effect and ±100 for the full control effect
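1,000 cells/well; 4 h culture; + compound; + HCVcc-Cre (~0.5 moi); 44 h; luciferase substrate, RT 15 min; read 15 sec.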
* = called active by the depositor; [ ] = remark or other dose.

For O=C(N=Nc1c(O)[nH]c2ccc(Br)cc12)c1cc(-c2cccs2)nc2ccccc12 the results were LASV entry inh 0%, HCMV antiviral -61*, Marburg entry inh -8%[46.1 µM], SARS PLP yeast -2%, FMDV inh inconclusive and HCV inh inconclusive.
`COc1cn(CC(=O)Nc2ccccc2)c(CN2CCCCC2)cc1=O` gave LASV entry inh -8%[46.1 µM], HCMV antiviral 16 and FMDV inh -8%.
`COc1ccc(/C=N/NC(=O)c2nc(-c3ccccc3)cc(-c3ccccc3)n2)cc1` gave LASV entry inh inconclusive, HCMV antiviral inconclusive, Marburg entry inh inconclusive, SARS PLP yeast 25%, FMDV inh -8% and HCV inh 10µM*.
Screening Cn1nc([N+](=O)[O-])c(C(C#N)c2ccccn2)c(Cl)c1=O (centres undefined) returned HCMV antiviral -97*, SARS PLP yeast 0%, FMDV inh 32µM* and HCV inh inconclusive.
For Cc1ccc(Cl)cc1N(C)C(=O)c1noc2c1CCCCC2 the results were LASV entry inh 19%[46.1 µM], HCMV antiviral -64* and FMDV inh -5%.
For Cc1ccc(-c2nnc(SCC(=O)N(C)C)nc2-c2ccc(C)cc2)cc1 the results were LASV entry inh -13%[46.1 µM], HCMV antiviral -60*, Marburg entry inh inconclusive, SARS PLP yeast -3%, FMDV inh 27% and HCV inh -13%.
Screening N#C/C(C(=O)N1CCOCC1)=C1\S[C@H](Cc2ccccc2)C(=O)N1c1ccccc1 returned Marburg entry inh 20%.
For O=[N+]([O-])c1ccc(-n2nnnc2-c2ccccc2)c([N+](=O)[O-])c1 the results were LASV entry inh inconclusive, HCMV antiviral -98*, Marburg entry inh 15µM*, SARS PLP yeast -24%, FMDV inh 32µM* and HCV inh 35µM*.
Screening CC(C(=O)NCc1ccccc1)N1C(=O)c2ccccc2C1=O (centres undefined) returned LASV entry inh 1%, HCMV antiviral 6, Marburg entry inh 0%, SARS PLP yeast 0%, FMDV inh -13% and HCV inh 16%.
COc1ccc(-c2nc3ccccc3n2Cc2ccc(Cl)cc2)cc1 was read as LASV entry inh inconclusive, HCMV antiviral 4, Marburg entry inh inconclusive and FMDV inh -25%.
COc1ccccc1C(=O)COC(=O)c1cccc(-n2cnnn2)c1 was read as HCMV antiviral 3, SARS PLP yeast -1%, FMDV inh 11% and HCV inh 0%.
O=C(NCCNC1CCC(c2ccccc2)CC1)c1cccs1 (centres undefined) was read as LASV entry inh -10%, HCMV antiviral -99*, Marburg entry inh inconclusive, SARS PLP yeast 1%, FMDV inh -13% and HCV inh inconclusive.
Screening CCOC(=O)c1ccc(NC(=O)NC2CC3CCC(C2)N3)cc1 (centres undefined) returned HCMV antiviral -27, SARS PLP yeast -1%, FMDV inh -10% and HCV inh 18µM*.
`COc1ccc(CNC(=O)c2cnn(-c3ccc(OC)cc3)c2C2CCN(C(=O)OC(C)(C)C)CC2)cc1` gave LASV entry inh inconclusive, HCMV antiviral 0 and FMDV inh 4%.
Nc1ccc(C(=O)N/N=C2\CCCc3c2[nH]c2ccccc32)cc1 was read as LASV entry inh -1%, HCMV antiviral -6, Marburg entry inh 11%, SARS PLP yeast 2%, FMDV inh 13% and HCV inh inconclusive.
For COc1cccc(C(=O)N2CCCC(c3nc(SCCN4CCOCC4)ncc3C)C2)c1 (centres undefined) the results were FMDV inh -24%.
O=C(Nc1ccccn1)c1cc(-c2cccc(Cl)c2)nc2ccccc12 was read as LASV entry inh inconclusive, HCMV antiviral -71*, Marburg entry inh inconclusive, SARS PLP yeast -1%, FMDV inh -18% and HCV inh 16µM*.
For COc1ccc(/C=N/NC(=O)c2ccc(O)cc2)cc1CN1CCCc2ccccc21 the results were LASV entry inh inconclusive, HCMV antiviral 61, Marburg entry inh -25%, SARS PLP yeast -8%, FMDV inh 40µM* and HCV inh inconclusive.
Screening Cc1ccc(N(CC(=O)Nc2ccccc2-c2ccccc2)S(=O)(=O)c2ccccc2)cc1 returned LASV entry inh inconclusive, HCMV antiviral -70*, Marburg entry inh inconclusive, SARS PLP yeast 14%, FMDV inh -10% and HCV inh 10µM*.
